Values without a mark were called inactive. Results filed as inconclusive are left out. Entries that show only a call come without a potency. Calls of active or inactive are those of the source. Calls follow the shape of the full dose curve.
Tests used:
[1] = target: Acetylcholinesterase (Homo sapiens) (UniProt P22303); assay: Acetylcholinesterase (AChE) small molecule antagonists: colormetric cell-based qHTS assay (AID 1347395); also: nearly all actives have a fitted effect of over 30% in size; also: potency is read from the fitted curve at half-maximal effect
Sequence of Acetylcholinesterase (Homo sapiens) (P22303 whole entry, looked up): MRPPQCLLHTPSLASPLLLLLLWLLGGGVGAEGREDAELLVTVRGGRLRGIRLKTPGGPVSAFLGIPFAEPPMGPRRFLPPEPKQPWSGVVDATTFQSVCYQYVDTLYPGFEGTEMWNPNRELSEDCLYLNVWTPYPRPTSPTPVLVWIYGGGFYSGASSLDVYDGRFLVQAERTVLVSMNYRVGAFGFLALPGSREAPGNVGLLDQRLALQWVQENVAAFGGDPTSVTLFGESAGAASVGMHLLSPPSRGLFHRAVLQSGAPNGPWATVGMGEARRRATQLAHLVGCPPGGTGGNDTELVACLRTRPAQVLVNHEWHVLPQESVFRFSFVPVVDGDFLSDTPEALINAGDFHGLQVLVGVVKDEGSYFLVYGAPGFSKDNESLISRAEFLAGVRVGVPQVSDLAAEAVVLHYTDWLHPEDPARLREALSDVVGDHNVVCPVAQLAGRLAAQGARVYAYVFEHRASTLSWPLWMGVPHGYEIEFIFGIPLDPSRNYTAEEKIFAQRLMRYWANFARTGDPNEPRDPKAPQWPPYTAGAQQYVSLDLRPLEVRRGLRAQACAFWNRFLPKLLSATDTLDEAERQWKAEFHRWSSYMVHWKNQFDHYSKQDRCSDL
Procedure, shortened: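 Quantitative HTS in attached SH-SY5Y cells: 30 min compound exposure, then 90 min with acetylthiocholine and DTNB at 37 C; colour from thiocholine reports AChE activity.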

[2] = target: Acetylcholinesterase (Homo sapiens) (UniProt P22303); assay: Acetylcholinesterase (AChE) small molecule antagonists: enzyme-based qHTS assay (AID 1347397); details: Potency: AChE enzyme activity inhibition; outcome: AChE enzyme activity inhibition; also: nearly all actives have a fitted effect of over 55% in size
Procedure, shortened: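 First, recombinant human AChE (50 mU/mL as dispensed) received test compound or DMSO. Second, plates stood 30 min at room temperature. Third, DTNB and acetylthiocholine were added, followed by 10 min at room temperature and colorimetric detection.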

[3] = target: Acetylcholinesterase (Homo sapiens) (UniProt P22303); assay: Acetylcholinesterase (AChE) small molecule antagonists: fluorescence cell-based qHTS assay (AID 1347398); details: Potency: AChE activity; outcome: AChE activity; also: nearly all actives have a fitted effect of over 50% in size; also: potency is read from the fitted curve at half-maximal effect
Procedure, shortened: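 Homogeneous quantitative HTS format. SH-SY5Y cells seeded at 2,000 per well settle overnight at 37 C. Compound pretreatment runs 30 min (37 C, 5% CO2); substrate/probe mix then reacts 40 min at RT before reading 490/520 nm.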

[4] = target: Acetylcholinesterase (Homo sapiens) (UniProt P22303); assay: Acetylcholinesterase (AChE) small molecule antagonists: enzyme-based qHTS assay with human liver microsomes (AID 1347399); details: Potency: qHTS inhibition; outcome: qHTS inhibition; also: nearly all actives have a fitted effect of over 60% in size
Procedure, shortened: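 Recombinant human AChE (50 mU/mL in the enzyme mix) and human liver microsomes (0.25 mg/mL final) were preincubated with compound and NADPH (0.25 mg/mL final) for 30 min at 37 C. Acetylthiocholine/DTNB was then added; thiocholine was read colorimetrically after 10 min at room temperature.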

Row | Structure (SMILES) | Potency [1] | Potency [2] | Potency [3] | Potency [4] | activity, negative = inhibition [1] | activity change, negative = inhibition [2] | activity change, negative = inhibition [3] | activity change, negative = inhibition [4]
1 | Cc1nc2ccc(CN(C)c3ccc(C(=O)N[C@@H](CCC(=O)O)C(=O)O)s3)cc2c(=O)[nH]1 | inactive | inactive | inactive | inactive |  |  |  | 
2 | C=CCCCCCCCCO | inactive | inactive | inactive | inactive |  |  |  | 
3 | CCCCCCCCCCCCO | inactive | inactive | inactive | inactive |  |  |  | 
4 | CC1=CC(=C(c2ccc(N)cc2)c2ccc(N)cc2)C=CC1=N |  |  |  |  | 0.517% [at 10.5 µM] | 0.534% [at 10.5 µM] | -4.07% [at 10.5 µM] | 0.485% [at 10.5 µM]
5 | c1ccc2sc(SSc3nc4ccccc4s3)nc2c1 |  |  |  |  | -2.2% [at 23.6 µM] | 0.97% [at 23.6 µM] | 3.45% [at 23.8 µM] | -1.01% [at 23.6 µM]
6 | CC(=O)O[Si](C)(OC(C)=O)OC(C)=O | inactive | inactive | inactive | inactive |  |  |  | 
7 | CCC1COC(=O)O1 (stereo not given) | inactive | inactive | inactive | inactive |  |  |  | 
8 | CC(C)CCCCCCc1ccc(OCCOCCO)cc1 | inactive | inactive | inactive | inactive |  |  |  | 
9 | CCOCCC(=O)OCC | inactive | inactive | inactive | inactive |  |  |  | 
10 | O=C(O)CCC(=O)OC[C@@H](NC(=O)C(Cl)Cl)[C@H](O)c1ccc([N+](=O)[O-])cc1 | inactive | inactive | inactive | inactive |  |  |  | 
11 | Cc1ccc2ccccc2c1[N+](=O)[O-] | inactive | inactive | inactive | inactive |  |  |  | 
12 | CN(C)c1ccc(C(c2ccccc2)c2ccc(N(C)C)cc2)cc1 | inactive | inactive | inactive | inactive |  |  |  | 
13 | Fc1ccccc1[C@@H](F)COC1CCC(Nc2ncnc3[nH]ncc23)CC1 (stereo not given in full) | inactive | inactive | inactive | inactive |  |  |  | 
14 | O=C1C=CC(=O)O1 | inactive | inactive | inactive | inactive |  |  |  | 
15 | CCCCCCN | inactive | inactive | inactive | inactive |  |  |  | 
16 | O=C(O)CCCC[C@@H]1SC[C@@H]2NC(=O)N[C@@H]21 | inactive | inactive | inactive | inactive |  |  |  | 
17 | Cc1oc(-c2ccccc2)nc1CCC(=O)c1ccc(CC2SC(=O)NC2=O)cc1 (stereo not given) | inactive | inactive | inactive | inactive |  |  |  | 
18 | NNc1nc(-c2ccc([N+](=O)[O-])cc2)cs1 | inactive | inactive | inactive | inactive |  |  |  | 
19 | CCCCCCCCN | inactive | inactive | inactive | inactive |  |  |  | 
20 | CSc1ccc(Cl)cc1 | inactive | inactive | inactive | inactive |  |  |  | 

Row | Structure (SMILES) | Potency [1] | Potency [2] | Potency [3] | Potency [4] | activity, negative = inhibition [1] | activity change, negative = inhibition [2] | activity change, negative = inhibition [3] | activity change, negative = inhibition [4]
21 | O=C(c1ccccc1)c1ccccc1O | inactive | inactive | inactive | inactive |  |  |  | 
22 | CN(C)c1ccc(O)c2c1C[C@H]1C[C@H]3[C@H](N(C)C)C(=O)C(C(N)=O)=C(O)[C@@]3(O)C(=O)C1=C2O | inactive | inactive | inactive | inactive |  |  |  | 
23 | C=C(C)C(=O)OCC(O)CO (stereo not given) | inactive | inactive | inactive | inactive |  |  |  | 
24 | COC(=O)Nc1nc2ccc(C(=O)C3CC3)cc2[nH]1 | inactive | inactive | inactive | inactive |  |  |  | 
25 | C=C(C)C(=O)O[C@H]1C[C@@H]2CC[C@@]1(C)C2(C)C | inactive | inactive | inactive | inactive |  |  |  | 
26 | O=C(O)CCCCCCCCCCCC(=O)O | inactive | inactive | inactive | inactive |  |  |  | 
27 | COC(C)(C)CCCC(C)CC=O (stereo not given) | inactive | inactive | inactive | inactive |  |  |  | 
28 | CC1(C)CO[C@@H](CC(=O)O)CN1 | inactive | inactive | inactive | inactive |  |  |  | 
29 | CC(C)(N=C=O)c1cccc(C(C)(C)N=C=O)c1 | inactive | inactive | inactive | inactive |  |  |  | 
30 | O=c1n(CC2CO2)c(=O)n(CC2CO2)c(=O)n1CC1CO1 (stereo not given) | inactive | inactive | inactive | inactive |  |  |  | 
31 | CCCOC(C)=O | inactive | inactive | inactive | inactive |  |  |  | 
32 | C#CC(O)CCC (stereo not given) | inactive | inactive | inactive | inactive |  |  |  | 
33 | Cc1cccc(Nc2ccncc2S(=O)(=O)NC(=O)NC(C)C)c1 | inactive | inactive | inactive | inactive |  |  |  | 
34 | Nc1ccc2cc(S(=O)(=O)O)cc(O)c2c1 | inactive | inactive | inactive | inactive |  |  |  | 
35 | COc1ccccc1O | inactive | inactive | inactive | inactive |  |  |  | 
36 | Cc1cn([C@H]2C[C@H](N=[N+]=[N-])[C@@H](CO)O2)c(=O)[nH]c1=O | inactive | inactive | inactive | inactive |  |  |  | 
37 | CCCCOCCOCCOC(C)=O | inactive | inactive | inactive | inactive |  |  |  | 
38 | CC(C)(CO)[C@@H](O)C(=O)NCCCO | inactive | inactive | inactive | inactive |  |  |  | 
39 | CC(=O)Oc1ccccc1C(=O)O | inactive | inactive | inactive | inactive |  |  |  | 
40 | Cc1c(Cl)c(=O)oc2cc(O)ccc12 | 35.6 µM (active) | inactive | 71 µM (active) | inactive |  |  |  | 

Row | Structure (SMILES) | Potency [1] | Potency [2] | Potency [3] | Potency [4] | activity, negative = inhibition [1] | activity change, negative = inhibition [2] | activity change, negative = inhibition [3] | activity change, negative = inhibition [4]
41 | CCc1c(C(=O)NN2CCCCC2)nn(-c2ccc(Cl)cc2Cl)c1-c1ccc(Br)cc1 | inactive | inactive | inactive | inactive |  |  |  | 
42 | O=C(O)CC(=O)O | inactive | inactive | inactive | inactive |  |  |  | 
43 | c1cc(N(CC2CO2)CC2CO2)ccc1OCC1CO1 (stereo not given) | inactive | inactive | inactive | inactive |  |  |  | 
44 | O=C(c1ccccc1)C(O)c1ccccc1 (stereo not given) | inactive | inactive | inactive | inactive |  |  |  | 
45 | Cc1cc(C)cc(O)c1 | inactive | inactive | inactive | inactive |  |  |  | 
46 | CCc1ccccc1CC | inactive | inactive | inactive | inactive |  |  |  | 
47 | CCn1cc(C(=O)O)c(=O)c2cc(F)c(N3CCNCC3)nc21 | inactive | inactive | inactive | inactive |  |  |  | 
48 | C=CC(=O)NC(C)(C)CS(=O)(=O)O | inactive | inactive | inactive | inactive |  |  |  | 
49 | CN1C(CSCC(F)(F)F)Nc2cc(Cl)c(S(N)(=O)=O)cc2S1(=O)=O (stereo not given) | inactive | inactive | inactive | inactive |  |  |  | 
50 | COc1ccc(C2CNC(=O)C2)cc1OC1CCCC1 (stereo not given) | inactive | inactive | inactive | inactive |  |  |  | 
51 | CO[C@@]1(NC(=O)Cc2cccs2)C(=O)N2C(C(=O)O)=C(COC(N)=O)CS[C@@H]21 | inactive | inactive | inactive | inactive |  |  |  | 
52 | CCCCCc1cccc(=O)o1 | inactive | inactive | inactive | inactive |  |  |  | 
53 | C1CCC(SSC2CCCCC2)CC1 | inactive | inactive | inactive | inactive |  |  |  | 
54 | CCC(=O)O[C@]1(C(=O)SCF)[C@H](C)C[C@H]2[C@@H]3C[C@H](F)C4=CC(=O)C=C[C@]4(C)[C@@]3(F)[C@@H](O)C[C@@]21C | inactive | inactive | inactive | inactive |  |  |  | 
55 | Nc1ccc(S(=O)(=O)NCc2ccccc2)cc1 | inactive | inactive | inactive | inactive |  |  |  | 
56 | c1ccc2nccnc2c1 | inactive | inactive | inactive | inactive |  |  |  | 
57 | COc1ccc([C@@H]2CC(=O)c3c(O)cc(O[C@@H]4O[C@H](CO[C@@H]5O[C@@H](C)[C@H](O)[C@@H](O)[C@H]5O)[C@@H](O)[C@H](O)[C@H]4O)cc3O2)cc1OC | inactive | inactive | inactive | inactive |  |  |  | 
58 | CC1=NN(c2ccc(C(=O)O)cc2)C(=O)C1 | inactive | inactive | inactive | inactive |  |  |  | 
59 | O=C(NOCC1CC1)c1ccc(F)c(F)c1Nc1ccc(I)cc1Cl | inactive | inactive | inactive | inactive |  |  |  | 
60 | CCCCCCCCCCO | inactive | inactive | inactive | inactive |  |  |  | 

From PubChem BioAssay (Tox21)
